Data published in PubChem BioAssay (NCATS).
Values joined by “and” are separate entries in the source; they are usually repeats but may differ in a detail not shown here. Equal entries are not always repeated. Inconclusive results are not listed. A structure can be active in one record and inactive in another. Active and inactive are the calls of the source. Calls follow the shape of the dose curve; as a rule, active = well fitted curve in the direction sought with a large enough effect; inconclusive = small, poorly fitted or top-dose-only effect, or another doubt; inactive = no such curve, though single readings can be large; an effect the other way counts as inactive or inconclusive.

Columns and labels:
[1] = tested on: CRL-7250; test: Cytotoxic Profiling of Annotated Libraries Using Quantitative High-Throughput Screening (AID 1296008); conditions: Five cell lines viability, CellTiter-Glo ATP luminescence, 48-72 h; max response: stronger effect = lower value; also: nearly all actives have a fitted effect of over 60% in size; also: potency is read from the fitted curve at half-maximal effect; as to max response: % is scaled to controls: 0 for no effect and ±100 for the full control effect
How it was run: (§1)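 Cells exposed to compounds for 48 or 72 hr at 37 degrees Celsius. Viability read as ATP-coupled luminescence with CellTiter-Glo after 10 min at room temperature.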

[2] = tested on: HEK293; test: as above; conditions: Five cell lines viability, CellTiter-Glo ATP luminescence, 48-72 h; max response: stronger effect = lower value
How it was run: as §1

[3] = tested on: NIH3T3; test: as above; conditions: Five cell lines viability, CellTiter-Glo ATP luminescence, 48-72 h; max response: stronger effect = lower value
How it was run: as §1

[4] = tested on: MCC-26; test: qHTS assay to identify novel small-molecules to repurpose for Merkel cell carcinoma treatment (AID 1296009); conditions: MCC and control cell lines, CellTiter-Glo viability, 72 h; series mostly up to 46 µM; also: nearly all actives have a fitted effect of over 60% in size; also: potency is read from the fitted curve at half-maximal effect
How it was run: (§2)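 Cells were treated for 72 hr at 37 degree celsius with compounds in 8- or 11-point dose response. Viability was read by CellTiter-Glo luminescence, normalized to no-cell (cytotoxicity) and DMSO controls.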

[5] = tested on: MKL-1; test: as above; conditions: MCC and control cell lines, CellTiter-Glo viability, 72 h; series mostly up to 46 µM
How it was run: as §2

[6] = tested on: HaCat; test: Cytotoxic Profiling of Annotated Libraries Using Quantitative High-Throughput Screening (AID 1296008); conditions: Five cell lines viability, CellTiter-Glo ATP luminescence, 48-72 h; max response: stronger effect = lower value; also: nearly all actives have a fitted effect of over 60% in size; also: potency is read from the fitted curve at half-maximal effect; as to max response: % is scaled to controls: 0 for no effect and ±100 for the full control effect
How it was run: as §1

[7] = tested on: KB-3-1; test: as above; conditions: Five cell lines viability, CellTiter-Glo ATP luminescence, 48-72 h; max response: stronger effect = lower value
How it was run: as §1

[8] = tested on: HACAT; test: qHTS assay to identify novel small-molecules to repurpose for Merkel cell carcinoma treatment (AID 1296009); conditions: MCC and control cell lines, CellTiter-Glo viability, 72 h; at 44.8 µM (top of the series) unless noted; also: nearly all actives have a fitted effect of over 60% in size; also: potency is read from the fitted curve at half-maximal effect
How it was run: as §2

[9] = tested on: MCC-13; test: as above; conditions: MCC and control cell lines, CellTiter-Glo viability, 72 h; series mostly up to 46 µM
How it was run: as §2

[10] = tested on: MKL-2; test: as above; conditions: MCC and control cell lines, CellTiter-Glo viability, 72 h; series mostly up to 46 µM
How it was run: as §2

[11] = tested on: UISO; test: as above; conditions: MCC and control cell lines, CellTiter-Glo viability, 72 h; series mostly up to 46 µM
How it was run: as §2

[12] = tested on: WaGa; test: as above; conditions: MCC and control cell lines, CellTiter-Glo viability, 72 h; series mostly up to 46 µM
How it was run: as §2

[13] = tested on: C33A; test: Primary qHTS to identify gynecologic anti-cancer compounds using libraries of approved drugs and bioactive compounds (AID 1345084); conditions: Gynecologic cancer cell panel viability, ATPlite luminescence, 48 h; series mostly up to 57.5 µM; also: % is scaled to controls: 0 for no effect and ±100 for the full control effect; nearly all actives have a fitted effect of over 55% in size
How it was run: (§3)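 Cells, 1,000 per well, plated 16 h, then exposed 48 h at 37 C to compounds. Viability by ATPlite luminescence after 15 min at room temperature.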

[14] = tested on: CAOV3; test: as above; conditions: Gynecologic cancer cell panel viability, ATPlite luminescence, 48 h; series mostly up to 57.5 µM
How it was run: as §3

[15] = tested on: CASKI; test: as above; conditions: Gynecologic cancer cell panel viability, ATPlite luminescence, 48 h; series mostly up to 57.5 µM
How it was run: as §3

[16] = tested on: Es-2; test: as above; conditions: Gynecologic cancer cell panel viability, ATPlite luminescence, 48 h; series mostly up to 57.5 µM
How it was run: as §3

[17] = tested on: NIH3T3; test: qHTS assay to identify novel small-molecules to repurpose for Merkel cell carcinoma treatment (AID 1296009); conditions: MCC and control cell lines, CellTiter-Glo viability, 72 h; at 44.8 µM (top of the series) unless noted; also: nearly all actives have a fitted effect of over 60% in size; also: potency is read from the fitted curve at half-maximal effect
How it was run: as §2

[18] = tested on: TAB165; test: qHTS profiling for inhibitors of Plasmodium falciparum proliferation (AID 504749); conditions: P. falciparum in erythrocytes, SYBR Green DNA, 72 h; series mostly up to 28.7 µM
How it was run: (§4)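 P. falciparum-infected erythrocytes (0.3% parasitemia, 2.5% hematocrit) incubated with compound 72 h at 37 C, 5% CO2. Parasite DNA detected by SYBR Green after lysis, overnight at room temperature; normalised to 0.29 uM artemisinin and DMSO.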

[19] = tested on: W2; test: as above; conditions: P. falciparum in erythrocytes, SYBR Green DNA, 72 h; series mostly up to 28.7 µM
How it was run: as §4

COCC(=O)NCC=Cc1ccc2ncnc(Nc3ccc(Oc4ccc(C)nc4)c(C)c3)c2c1
active: Potency [1] 23.5 µM | Potency [2] 13.2 µM
inactive: max response [3] -10.3% | Potency [4] | Potency [5]

NC(=O)c1ccc(-c2nc(-c3ccc4c(c3)OCO4)c(-c3ccccn3)[nH]2)cc1
inactive: max response [1] 3.54% | outcome [6] | max response [7] -0.83% | max response [3] -25.4% | outcome [8] | Potency [9] | Potency [4] | Potency [5] | Potency [10] | Potency [11] | Potency [12]

COc1ccc(C2=N[C@H](c3ccc(Cl)cc3)[C@H](c3ccc(Cl)cc3)N2C(=O)N2CCNC(=O)C2)c(OC(C)C)c1
active: Potency [1] 3.32 µM | Potency [2] 11.8 µM | Potency [5] 9.35 µM | Potency [12] 2.96 µM
inactive: Potency [9]

CCc1cc(Nc2nccc(-c3c(-c4ccc(OC)c(C(=O)Nc5c(F)cccc5F)c4)nc4ccccn34)n2)c(OC)cc1N1CCC(N2CCN(S(C)(=O)=O)CC2)CC1
inactive: max response [1] -19.7% | outcome [6] | max response [7] 5.37% and -9.54% | max response [3] -25.3% | outcome [8] | Potency [9] | Potency [4] | Potency [5] | Potency [12] | Potency [13] | Potency [14] | Potency [15] | Potency [16]

COc1nc(-c2ccc3c(c2)OCO3)n(-c2ccc(NC(=O)CSc3ccccc3)cc2)n1
inactive: max response [1] -34% | outcome [6] | max response [7] -3.01% and -18.6% | max response [3] -26.7% | outcome [8] | Potency [9] | Potency [4] | Potency [5] | Potency [10] | Potency [11] | Potency [12] | Potency [13] | Potency [14] | Potency [15] | Potency [16]

COc1c(Cl)cc2c([nH]c3cnccc32)c1NC(=O)c1cccnc1C
inactive: outcome [1] | outcome [6] | max response [7] 9.41% | outcome [7] | max response [3] -6% and -16.3% | outcome [8] | Potency [9] | Potency [4] | Potency [5] | Potency [10] | Potency [11] | Potency [12] | Potency [13] | Potency [14] | Potency [15] | Potency [16]

O=S(=O)(N=Cc1c(O)ccc2ccccc12)c1cccs1
inactive: max response [1] -0.432% | max response [6] -24.1% | max response [7] 0.0321% | outcome [3] | Potency [9] | Potency [5] | Potency [10] | outcome [17] | Potency [12]

Cc1ccccc1C(OCCN(C)C)c1ccccc1 (stereo not drawn)
inactive: outcome [1] | max response [6] -11.7% | outcome [6] | max response [7] 4.24% and -3.9% | outcome [7] | max response [3] -2.58% and 4.52% | outcome [8] | Potency [9] | Potency [4] | Potency [5] | Potency [10] | Potency [11] | Potency [12] | Potency [13] | Potency [14] | Potency [15] | Potency [16]
active: Potency [18] 7.94 µM | Potency [19] 4.26 µM

Clc1ccc(Nc2nnc(Cc3ccncc3)c3ccccc23)cc1
active: Potency [18] 12.6 µM
inactive: max response [1] 1.53% and -11.9% and 0.195% | max response [6] -5.86% | outcome [6] | max response [7] -8.03% and 60.3% | max response [3] -1.18% and -1.64% | outcome [8] | Potency [9] | Potency [4] | Potency [11] | Potency [13] | Potency [14] | Potency [15] | Potency [16]
inactive and 13.3 µM (active): Potency [10]

CCC(C)N(C)C(=O)c1cc2ccccc2c(-c2ccccc2Cl)n1 (stereo not drawn)
inactive: max response [1] 0.969% | outcome [6] | max response [7] 3.08% | max response [3] -14% | outcome [8] | Potency [9] | Potency [4] | Potency [5] | Potency [10] | Potency [11] | Potency [12]

CC1(C)CNc2cc(NC(=O)c3cccnc3NCc3ccncc3)ccc21
active: Potency [2] 5.8 µM | Potency [3] 10.3 µM
inactive: max response [2] -29.2% | outcome [6] | max response [7] 3.54% and 4.82% | max response [3] -1.33% | outcome [8] | Potency [9] | Potency [5] | Potency [10] | Potency [13] | Potency [14] | Potency [15] | Potency [16]
